The list is not random: actives were taken first. Their share in the collection is about 6.1%.
ATXN2 expr inh – ATXN2 expression inhibition | HEK-293 ATXN2-luciferase reporter, luminescence, 24 h | Potency, µM (highest dose often 57 µM), for inactives: at the highest dose activity change, negative = inhibition, actives largely listed as inhibitors | AID 1745845 | 0.72% of 360,000 active; also: % is scaled to controls: 0 for no effect and ±100 for the full control effect; nearly all actives have a fitted effect of over 55% in size
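ATXN2-luciferase reporter cells (luciferase flanked by upstream and downstream ATXN2 gene portions) were treated 24 h at 37 °C with compounds at up to 57 uM. SteadyGlo luminescence gave expression; GF-AFC fluorescence gave viability.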
S2 tox – viability counter-screen for ATXN expression inhibitors | S2 cells (HEK-293 line with an ATXN2-luciferase reporter) viability, CellTiter-Fluor protease fluorescence, 24 h | Potency, µM (series often up to 56.7 µM), hits mostly cytotoxic | 0.49% of 400,000 active; also: nearly all actives have a fitted effect of over 40% in size
RORgamma inh – ROR gamma (mouse) transcription inhibition; Potency, µM (titrated, usually from 53.6 µM), for inactives: at the highest dose activity change, negative = inhibition, hits mostly inhibitors; P51450; 5.4% of 310,000 active; AID 2551; Drosophila S2 Gal4-RORgamma UAS-luciferase reporter, 20 h; also: % is scaled to controls: 0 for no effect and ±100 for the full control effect; nearly all actives have a fitted effect of over 60% in size
Target sequence (P51450 whole entry, looked up, the tested form may be a part): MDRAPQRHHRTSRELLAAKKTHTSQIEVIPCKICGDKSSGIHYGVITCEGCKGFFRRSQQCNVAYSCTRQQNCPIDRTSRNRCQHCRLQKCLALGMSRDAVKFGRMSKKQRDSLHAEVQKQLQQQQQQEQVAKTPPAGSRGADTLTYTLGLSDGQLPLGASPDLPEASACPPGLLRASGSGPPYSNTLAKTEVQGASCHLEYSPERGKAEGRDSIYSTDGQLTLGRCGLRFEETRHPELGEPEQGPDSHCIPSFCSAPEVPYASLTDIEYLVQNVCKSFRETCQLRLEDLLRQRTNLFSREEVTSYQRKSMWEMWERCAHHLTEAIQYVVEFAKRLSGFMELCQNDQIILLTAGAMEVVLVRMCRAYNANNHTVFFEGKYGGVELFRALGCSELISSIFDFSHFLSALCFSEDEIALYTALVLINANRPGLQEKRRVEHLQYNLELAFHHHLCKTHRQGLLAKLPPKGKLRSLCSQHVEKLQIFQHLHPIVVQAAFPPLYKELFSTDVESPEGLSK
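Luciferase reporter read in Schneider cells carrying Gal4-RORγ (mouse) and UAS-Photinus luciferase; cells given compound 1 h before 700 uM copper sulfate induction, then incubated 20 h at ambient temperature.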
TGFb SMAD3 inh – TGF-b pathway inhibition | HepG2 CAGA-GFP TGF-b/SMAD3 reporter, GFP fluorescence, 18 h; TGF-beta stimulated, 500 pg/mL final | Potency, µM (highest dose often 46.1 µM), for inactives: top-dose activity, negative = inhibition, hits mostly inhibitors | 1.2% of 410,000 active | AID 588855; also: % is scaled to controls: 0 for no effect and ±100 for the full control effect; nearly all actives have a fitted effect of over 65% in size
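TGF-beta reporter screen: HEPG2 CAGA-GFP, 1% FBS, 500 pg/mL TGF-beta final, 18 h; per-cell GFP summed per well; curves fitted and categorized by class.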
HepG2 tox-1 – HepG2 cytotoxicity, counter-screen for TGF-b inhibitors; HepG2 CAGA-GFP viability, ATP luminescence, 18 h; Potency, µM (series often up to 46.1 µM), for inactives: top-dose activity change, negative = cytotoxicity, usual class: cytotoxic; 0.76% of 410,000 active; AID 588856
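HepG2 CAGA-GFP cells (1000/well, DMEM with 1% FBS) received compound, then TGF-beta at 500 pg/mL final, and were incubated 18 hours at 37 degrees C. Viability was read by CellTiter-Glo luminescence. Media-only wells were set as complete cell-killing and DMSO as no toxicity.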
VP16 counter – Gal4-VP16 reporter inhibition counter-screen | Drosophila S2 Gal4-VP16 UAS-luciferase, luminescence, 20 h | Potency, µM (doses to about 53.6 µM), for the others: at the top dose activity, negative = inhibition, actives largely listed as inhibitors | 3.5% of 310,000 active | AID 2546;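 also: Gal4-VP16 expression switched on by copper sulfate through the metallothionein promoter; % is scaled to controls: 0 for no effect and ±100 for the full control effect; nearly all actives have a fitted effect of over 50% in size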
TGFb CAGA inh – confirmation of TGF-b signaling inhibitors in HepG2 reporter cells; shares compounds with TGFb SMAD3 inh; HepG2 CAGA-GFP TGF-b reporter, GFP fluorescence, 18 h; cells stimulated with TGF-beta, 500 pg/mL; Potency, µM (series often up to 46.1 µM), for inactives: top-dose activity, negative = inhibition, hits mostly inhibitors; 63% of 1,600 active; AID 720534; also: % is scaled to controls: 0 for no effect and ±100 for the full control effect; nearly all actives have a fitted effect of over 65% in size
HepG2 tox-2 – counter-screen for TGF-b inhibitors: cytotoxicity in HepG2 cells | shares compounds with TGFb SMAD3 inh | HepG2 CAGA-GFP viability, ATP luminescence, 18 h; cells stimulated with TGF-beta, 500 pg/mL | Potency, µM (titrated, usually from 46.1 µM), inactives show top-dose activity, negative = cytotoxicity, hits mostly inhibitors | 27% of 1,600 active; also: % is scaled to controls: 0 for no effect and ±100 for the full control effect; nearly all actives have a fitted effect of over 70% in size
CCL64 TGFb inh – orthogonal confirmation of TGF-b inhibitors in CCL64 cells. 41% of 1,600 active. CCL64 CAGA-GFP reporter, TGF-b stimulated, GFP fluorescence, 18 h. Potency, µM (top dose mostly 46.1 µM), for inactives: at the highest dose activity, negative = inhibition, usual class: inhibitors. shares compounds with TGFb SMAD3 inh. AID 720536; also: nearly all actives have a fitted effect of over 65% in size
TGFb COP inh – validation of TGF-b inhibitors in HepG2 COP promoter reporter; HepG2 COP-GFP TGF-b reporter, GFP fluorescence, 18 h; cells stimulated by added recombinant TGF-beta; 3% of 1,600 active; shares compounds with TGFb SMAD3 inh; Potency, µM (doses to about 46.1 µM), for the others: at the top dose activity, negative = inhibition, hits mostly inhibitors; AID 720537; also: nearly all actives have a fitted effect of over 70% in size
* hit, by the source's call; i = inactive; ? = inconclusive; nt = no result shown. Calls follow the shape of the dose curve; as a rule, active = well fitted curve in the direction sought with a large enough effect; inconclusive = small, poorly fitted or top-dose-only effect, or another doubt; inactive = no such curve, though single readings can be large; an effect the other way counts as inactive or inconclusive. Potency is read from the fitted curve at half-maximal effect.

SMILES | ATXN2 expr inh | S2 tox | RORgamma inh | TGFb SMAD3 inh | HepG2 tox-1 | VP16 counter | TGFb CAGA inh | HepG2 tox-2 | CCL64 TGFb inh | TGFb COP inh
Cc1ccc(NC(=O)Cc2ccccc2F)cc1S(=O)(=O)N1CCCCCC1 | -25% | ? | nt | 11µM* | -30% | nt | 8.2µM* | ? | -23% | 16%
Cc1cc(C)n(-c2ccc(C(=O)N3CCc4c(cnc(C)c4CNC(=O)c4ccccc4F)C3)cc2)n1 | nt | i | nt | nt | nt | nt | nt | nt | nt | nt
O=C(C1=C[C@@H](c2ccc(C(F)(F)F)cc2)C[C@@H](OCc2ccc(CO)cc2)O1)N1CCN(Cc2ccccc2)CC1 | ? | ? | ? | 14µM* | -5% | -9% | 18µM* | -26% | ? | 27%
CCOc1cc(/C=C2\C(=O)N(c3ccc(C(N)=O)cc3)N=C2C)ccc1OC(=O)c1cccs1 | -19% | i | -3% | 0% | -48% | -22% | nt | nt | nt | nt
COc1ccc(NC(=O)[C@@H](c2ccccc2)N2Cc3ccccc3C2=O)cc1OC | -2% | i | nt | 10% | 13% | nt | nt | nt | nt | nt
Cc1cc(C)cc(Oc2coc3c(CN4CCN(C)CC4)c(O)ccc3c2=O)c1 | 2% | i | nt | 4% | -10% | nt | nt | nt | nt | nt
Cc1cccc(COCC(Cc2ccccc2)N2CCN(C(=O)c3cc(Cl)cc(Cl)c3)CCC2=O)c1 (stereo not given) | ? | ? | ? | 13µM* | -26% | -3% | 8.2µM* | ? | 13µM* | 36%
COC(=O)c1ccc(C)c(NS(=O)(=O)c2ccc(OC)cc2)c1 | 0% | ? | ? | ? | -3% | -12% | ? | -1% | ? | -7%
Cc1ccccc1NC(=O)c1ccc(Nc2c([N+](=O)[O-])cc([N+](=O)[O-])c3ccccc23)cc1 | -28% | i | 25% | ? | -20% | 13% | ? | -19% | 2% | -1%
O=C(OCc1ccccc1)N(CCCCN(CCCNCc1ccccc1)C(=O)OCc1ccccc1)CCCNCc1ccccc1 | ? | ? | nt | 5µM* | 5.6µM* | nt | 13µM* | 8.2µM* | ? | ?
CCCCn1nnnc1C(c1ccccc1OC(F)(F)F)N1CCN(C/C=C/c2ccccc2)CC1 (stereo not given) | -25% | ? | nt | 13µM* | -16% | nt | 18µM* | -19% | ? | 21%
Cc1noc(C)c1-c1cncnc1N1CCN(C)CC1 | nt | nt | 9% | nt | nt | -6% | nt | nt | nt | nt
COc1ccc(C(=O)Oc2cccc3cccnc23)cc1[N+](=O)[O-] | -20% | ? | 2.2µM* | 6.3µM* | 5.6µM* | 3.2µM* | 3% | 0% | 16% | 5%
COc1ccc(C(=O)C[n+]2cc(-c3ccc(OC)cc3)n3c2CCCC3)cc1 | -18% | ? | 39% | -1% | -10% | -5% | nt | nt | nt | nt
